Experimental findings from PubChem BioAssay are described below.

A short description of assay [1]: inhibitors of TNFa-induced NFkB p65 translocation, primary screen, imaging, HUVEC, MLSMR starter and 10KST1 sets (AID 438;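 active = inhibition above 20% together with a positive visual image hit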;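 note: compound added about 3h40 before a 20 min TNFalpha stimulation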;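 for inhibition: signal is the nuclear over cytoplasmic p65 intensity ratio per well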). Conditions: HUVEC TNFa-induced p65 nuclear translocation; cell count: measured here: nuclei count (cytotoxicity indicator), at 2.08 µM; inhibition: at 2 µM, stronger effect = higher value, 0% TNFa-plus-vehicle, 100% no-TNFa wells.
Assay [2] is described as follows: reduction of polyQ htt aggregates in cells – imaging, exon1htt(103Q)mCFP cells, high-content imaging, primary screen (AID 483;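 active = visual image review flags a hit and inhibition of aggregation exceeds 20%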;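 note: compound exposure lasted 3 days before fixation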;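 for nuclei count: percent of the per-plate median nuclei count of sample wells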). Conditions: exon1htt(103Q)mCFP cell line, aggregate imaging, at 2 µM; inhibition of aggregation: stronger effect = higher value; nuclei count: measured here: cell count, toxicity.
Assay [3] in a line: endothelial E-selectin expression blockers – imaging, HUVEC, immunofluorescence, MLSMR starter and 10KST1 sets, primary screen (AID 487;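 active = visually confirmed hit in the image check and inhibition above 20%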;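 for inhibition: signal is fraction of cell area covered by stained E-selectin grains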;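 for nuclei count: 100% = median nuclei count of all wells on the same plate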). Conditions: HUVEC TNFalpha-induced E-selectin immunofluorescence imaging, at 2 µM; inhibition: stronger effect = higher value; nuclei count: measured here: cell number, toxicity.
Assay [4] has as its target Voltage-gated potassium channel subunit beta-2 (Rattus norvegicus) (UniProt P62483). In words: inhibitors of rat Kvbeta2 reductase activity – biochemical, NADPH fluorescence, primary screen (AID 622;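 active = fluorescence slope higher than the sample average by over 3 SD, cut at about -0.22 in these data, passing the limit was not always enough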;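 note: slope of raw intensity against log time taken from 70 to 1610 s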). The following applies: recombinant KvBeta, 4-cyanobenzaldehyde reduction, at 10 µM, stronger effect = higher value.
Assay [5] shares this target. In words: enhancers of rat Kvbeta2 NADPH turnover – biochemical, NADPH fluorescence, primary screen (AID 623;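 active = NADPH fluorescence slope more negative than the mean of all samples by about 3 SD, 99.7% confidence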;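 note: fluorescence intensity change per second fitted from 20 to 320 s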). Conditions: Recombinant KvBeta, NADPH fluorescence decrease slope, 10 min; at 10 µM; stronger effect = lower value.
The target of assay [6] is Alpha-2C adrenergic receptor (Homo sapiens) (UniProt P18825). In words: compounds altering alpha2C-coupled GIRK flux – cell-based, HEK293 alpha2C/GIRK1/2, thallium flux, primary screen (AID 624).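 Note: slope of fluorescence ratio to pre-addition baseline per second over 15 to 24 s.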 Conditions: thallium flux BTC fluorescence, at 10 µM, actives lie on both sides.
Assay [7] in a line: blockers of RIG-like receptor reporter activation – cell-based, Sendai virus stimulus, luciferase, 10K MLSCN set, TLR/RLR signaling modifier project, primary screen (AID 602276;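 active = inhibition at or above 50% at 10 µM; inactive = inhibition below 50%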;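 note: firefly luciferase from ISG56 promoter only with Renilla not read in this screen; 0% = Sendai virus plus DMSO and 100% = medium plus DMSO without virus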). The following applies: HEK293 RL24 IRF3 luciferase reporter, at 10 µM, stronger effect = higher value. For orientation: A reporter such as luciferase makes a cellular process visible.
A short description of assay [8]: TLR3 IRF3 reporter activation blockers – cell-based, poly I:C stimulus, luciferase, 10K MLSCN set, primary screen (AID 602277;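 active = inhibition of the reporter signal at or above 50%; inactive = inhibition below 50%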). Conditions: HEK293-TLR3 RL24 IRF3 luciferase reporter, at 10 µM, stronger effect = higher value.

Active and inactive are the calls of the source.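 Rule for the calls, unless noted: active = fluorescence slope after compound addition differing from the mean of all screened samples at 99.7% confidence, in either direction; inactive = the rest.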

Chain of Voltage-gated potassium channel subunit beta-2 (Rattus norvegicus) (P62483 whole entry, looked up): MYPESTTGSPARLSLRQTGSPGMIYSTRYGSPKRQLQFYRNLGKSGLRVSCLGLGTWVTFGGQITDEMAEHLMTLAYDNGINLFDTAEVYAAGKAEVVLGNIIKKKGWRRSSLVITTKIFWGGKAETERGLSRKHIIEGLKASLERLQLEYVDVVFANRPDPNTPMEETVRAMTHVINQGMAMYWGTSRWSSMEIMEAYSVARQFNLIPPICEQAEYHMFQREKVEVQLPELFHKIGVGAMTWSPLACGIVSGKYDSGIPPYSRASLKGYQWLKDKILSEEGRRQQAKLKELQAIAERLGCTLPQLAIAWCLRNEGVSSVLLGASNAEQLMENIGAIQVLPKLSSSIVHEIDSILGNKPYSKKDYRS
Chain of Alpha-2C adrenergic receptor (Homo sapiens) (P18825 whole entry, looked up): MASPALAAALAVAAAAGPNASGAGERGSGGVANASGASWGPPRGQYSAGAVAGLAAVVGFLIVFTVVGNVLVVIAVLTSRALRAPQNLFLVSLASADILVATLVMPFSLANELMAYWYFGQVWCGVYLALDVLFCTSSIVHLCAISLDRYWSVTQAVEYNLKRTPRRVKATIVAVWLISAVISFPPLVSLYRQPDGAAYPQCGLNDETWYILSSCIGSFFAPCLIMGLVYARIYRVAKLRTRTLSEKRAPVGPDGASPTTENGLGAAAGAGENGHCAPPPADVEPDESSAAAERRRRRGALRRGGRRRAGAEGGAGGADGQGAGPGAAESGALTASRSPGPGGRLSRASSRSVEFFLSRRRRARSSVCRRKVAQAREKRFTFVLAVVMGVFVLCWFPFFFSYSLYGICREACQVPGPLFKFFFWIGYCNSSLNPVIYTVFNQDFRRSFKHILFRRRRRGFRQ

A word on the inhibition: it is the relative decrease from the control value, in per cent. Consider `CCOC(=O)N1CCN(C(=O)CSc2nnc(COc3ccccc3)o2)CC1`, for which, in assay [1], the cell count was determined as 596. For the same compound, the inhibition in assay [1] is 4.7% (inactive); in assay [3] it was -3.6% (inactive); in assay [7], -13.9% (inactive); in assay [8] it was 10.1% (inactive). The inhibition of aggregation in assay [2] was -3.5% (inactive). The nuclei count in assay [2] was 105%; in assay [3], 112%. Besides, the fluorescence slope in assay [4] was -0.565 (inactive). In addition, the NADPH fluorescence slope in assay [5] is 1.8e-05 (inactive). Further, the slope in assay [6] was 0.00595 (inactive).

Turning to `COc1ccc(Nc2ncnc3c2cnn3-c2ccccc2)cc1OC`, the cell count in assay [1] was 761. In addition, the inhibition is -15.1% (inactive) in assay [1], -10% (inactive) in assay [3], -10.2% (inactive) in assay [7] and -29.8% (inactive) in assay [8]. The inhibition of aggregation in assay [2] is -26.1% (inactive). For the same compound, the nuclei count was 84.3% in assay [2] and 103% in assay [3]. In assay [4], the fluorescence slope was -0.366 (inactive). The NADPH fluorescence slope in assay [5] is 1.2e-05 (inactive). For the same compound, in assay [6], the slope is 0.00554 (inactive).

For the compound `COc1cccc(C2C(C(=O)c3ccc(C)o3)=C(O)C(=O)N2CCCN(C)C)c1` (stereo not drawn), the cell count in assay [1] is 239. Also, the inhibition in assay [1] was -10.9% (inactive); in assay [3] it was -110% (inactive); in assay [7], 10.4% (inactive); in assay [8], 15.6% (inactive). Besides, the inhibition of aggregation in assay [2] is 45.3% (active). The nuclei count came out at 83.9% in assay [2] and 111% in assay [3]. Moreover, the fluorescence slope in assay [4] was -0.592 (inactive). Also, the NADPH fluorescence slope in assay [5] was -5.1e-05 (inactive). In assay [6], the slope is 0.00639 (inactive).

On to `C/C=C/Cn1c(SCCCc2ccccc2)nc2c1c(=O)[nH]c(=O)n2C`, for which the cell count in assay [1] turned out to be 658. Moreover, the inhibition in assay [1] was -6.4% (inactive); in assay [3] it was -13.9% (inactive); in assay [7], 1.4% (inactive); in assay [8] it was 5.27% (inactive). Further, in assay [2], the inhibition of aggregation is -13.8% (inactive). In addition, the nuclei count in assay [2] worked out at 101%; in assay [3], 102%. Moreover, in assay [4], the fluorescence slope was -0.517 (inactive). In assay [5], the NADPH fluorescence slope was -1.9e-05 (inactive). For the same compound, in assay [6], the slope is 0.00629 (inactive).

As to `O=C(Cn1cnc2c(cnn2-c2ccccc2)c1=O)NCCc1ccccc1`, the cell count in assay [1] came to 441. Further, the inhibition was 3.5% (inactive) in assay [1], -25% (inactive) in assay [3], 10.8% (inactive) in assay [7] and 17.4% (inactive) in assay [8]. Besides, the inhibition of aggregation in assay [2] is -9.4% (inactive). The values for the nuclei count in assay [2] and in assay [3] were 112% and 113%, respectively. Moreover, in assay [4], the fluorescence slope is -0.535 (inactive). The NADPH fluorescence slope in assay [5] was -6.8e-07 (inactive). In assay [6], the slope is 0.00728 (inactive).

For `Cc1ccc(-c2nnn(CC(=O)N(Cc3cccs3)C(C(=O)NC(C)(C)C)c3ccc(C)o3)n2)o1` (stereo not drawn), the cell count in assay [1] turned out to be 675. The inhibition is -4% (inactive) in assay [1], -20.1% (inactive) in assay [3], 16.3% (inactive) in assay [7] and 20.6% (inactive) in assay [8]. In assay [2], the inhibition of aggregation was -2.3% (inactive). Moreover, the nuclei count in assay [2] was determined as 136%; in assay [3], 137%. The fluorescence slope in assay [4] was -0.361 (inactive). In assay [5], the NADPH fluorescence slope is -2.9e-05 (inactive). Also, the slope in assay [6] is 0.00454 (inactive).

Consider `COc1ccc(OC)c(CNC(=O)COc2cc(=O)n(C)c3ccccc23)c1`, for which, in assay [1], the cell count was found to be 367. In addition, the inhibition was 4.3% (inactive) in assay [1], 18% (inactive) in assay [3], 6.07% (inactive) in assay [7] and 6.23% (inactive) in assay [8]. Also, in assay [2], the inhibition of aggregation is -8.1% (inactive). The values for the nuclei count in assay [2] and in assay [3] were 105% and 100%, respectively. Also, the fluorescence slope in assay [4] is -0.349 (inactive). Also, the NADPH fluorescence slope in assay [5] is -7.1e-06 (inactive). Moreover, the slope in assay [6] is 0.00576 (inactive).

Turning to `Cc1nn(-c2ccc(Cl)cc2)c2sc(C(=O)N3CCN(c4ccccn4)CC3)cc12`, the cell count in assay [1] worked out at 571. Also, the inhibition in assay [1] is -3.6% (inactive); in assay [3], 42.5% (inactive); in assay [7], 9.58% (inactive); in assay [8], -7.18% (inactive). Further, the inhibition of aggregation in assay [2] was 1.7% (inactive). Also, the values for the nuclei count in assay [2] and in assay [3] were 95.6% and 108%, respectively. In addition, the fluorescence slope in assay [4] is -0.612 (inactive). The NADPH fluorescence slope in assay [5] is -2.4e-05 (inactive). In addition, the slope in assay [6] was 0.011 (active).
